38 compounds from PubChem BioAssay (Tox21) can be followed below.

Inconclusive results are not listed. A call without a number means that no potency is given here. Values without a mark were called inactive. Activity calls are given as the source filed them. Calls follow the shape of the dose curve; as a rule, active = well fitted curve in the direction sought with a large enough effect in the repeat runs; inconclusive = weak or mixed curves; inactive = no such curve, though single readings can be large; an effect the other way counts as inactive or inconclusive.

The first assay is described as follows: A CellTox Green Cytotoxicity Assay to monitor cytotoxicity in HEK293 cells - 40 hour (AID 1224871). Also: nearly all actives have a fitted effect of over 45% in size. As to conditions: CellTox Green fluorescence; series mostly up to 76.8 µM. In short, it runs like this: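 Homogeneous no-lysis format: HEK293 cell suspension mixed with CellTox Green reagent, seeded, incubated 5 h at 37 C/5% CO2, then dosed by pintool with compound in DMSO.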
For `CC(=O)Nc1ccc(C)cc1`, the Potency entry is “inactive”.
On the same count and under the same terms, the result for `CCC1COC(=O)O1` (centres undefined) reads “inactive”; that for `C[CH2][Ge]([Cl])([CH2]C)[CH2]C`, “inactive”.
Same read-out and setting: with `Cc1cccc(Nc2ccncc2S(=O)(=O)NC(=O)NC(C)C)c1` the entry was “inactive”; with `Oc1ccccc1Cc1ccccc1O`, “inactive”; with `CCCCCN(CCCOC)C(=O)C(CCC(=O)O)NC(=O)c1ccc(Cl)c(Cl)c1` (centres undefined), “inactive”.
`NS(=O)(=O)c1ccccc1OC(F)(F)F`: the Potency result was “inactive”.
On the same count and under the same terms, the result for `CC(=O)OCCCc1ccccc1` reads “inactive”.
The same measure, in the same setting: the result for `CN[C@@H]1[C@@H](O)[C@@H](O[C@@H]2[C@H](O)[C@H](O[C@H]3OC(CN)=CC[C@H]3N)[C@@H](N)C[C@H]2N)OCC1(C)O` (some centres undefined) reads “inactive”.
For the compound `CCC(C)(C)C1CCC(=O)CC1`, the Potency entry is “inactive”.
`Cc1ccccc1C`: the Potency entry is “inactive”.
Same read-out and setting: with `NC(=O)NNC(N)=O` the entry was “inactive”; with `CCCCCCCCCCCCCCCC(=O)NCCO`, “inactive”; with `O=C(O)c1ccc(OCCN2CCCCC2)cc1`, “inactive”.
The same measure, in the same setting: with `C=CCOc1c(Br)cc(Br)cc1Br` the entry was “inactive”; with `O=CN1CCOCC1`, “inactive”; with `CCCCCCCCOC(C)=O`, “inactive”.
Take `CC(C)COC(=O)COc1ccc(Cl)cc1Cl`: the Potency result is “inactive”.
The same measure, in the same setting: the result for `CCCCC(C)C(=O)O` (centres undefined) reads “inactive”.
In the case of `CCCCCCCCCCCCCCCCI`, the cytotoxicity increase was -8.08% [at 15.8 µM].
For `COc1ccc(NS(=O)(=O)c2ccc(N)cc2)nn1`, the Potency result is “inactive”.
Still for that read-out and setting: the result for `O=c1[nH]c(=O)c2ccccc2o1` reads “inactive”; that for `CNCc1ccccc1`, “inactive”.
Still for that read-out and setting: with `CCCCCCCCCCC` the entry was “inactive”.
Still for that read-out and setting: the result for `C=CCOc1c(Br)cc(C(C)(C)c2cc(Br)c(OCC=C)c(Br)c2)cc1Br` reads “inactive”.
Regarding `O=C(O)/C=C/c1ccccc1`, the Potency result was “inactive”.
On to `C[C@H](CCC(=O)NCC(=O)O)[C@H]1CC[C@H]2[C@@H]3[C@H](O)C[C@@H]4C[C@H](O)CC[C@]4(C)[C@H]3C[C@H](O)[C@]12C`, for which the Potency entry is “inactive”.
On to `CCCOC(=O)CCCCC(=O)OCCC`, for which the Potency result is “inactive”.
For `CN(C)CCOCCN(C)CCO`, the Potency result is “inactive”.
Still for that read-out and setting: the result for `CC(C)SCc1ccco1` reads “inactive”; that for `CCNC(=O)NCCCOc1cccc(CN2CCCCC2)c1`, “inactive”; that for `COc1cc(C=O)ccc1OC(=O)C(C)C`, “inactive”.
With `O=C(Oc1ccccc1C(=O)O)c1ccccc1O`, the Potency result was “inactive”.
On the same count and under the same terms, the result for `O=C(O)CCNC(=O)c1ccccc1` reads “inactive”; that for `CC(=O)Nc1ncc([N+](=O)[O-])s1`, “inactive”.
As to `COc1cccc2sc(N)nc12`, the Potency result is “inactive”.

A short description of the next assay: qHTS RealTime-Glo MT Cell Viability Assay in HEK293 cells - 16 hour (AID 1224872). Also: top concentration of the series differs between compounds; nearly all actives have a fitted effect of over 50% in size. As to conditions: RealTime-Glo luminescence; series mostly up to 76.8 µM. The procedure, abridged: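 HEK293 cells seeded with NanoLuc/prosubstrate reagent, rested 5 h at 37 C, then dosed and kept at 37 C up to 40 h. Nonlytic real-time luminescence from viable cells read at 0, 8, 16, 24, 32 and 40 h.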
In general terms: qHTS replaces the single test concentration by a dilution series.
Take `CC(=O)Nc1ccc(C)cc1`: the Potency result was “inactive”.
On the same count and under the same terms, with `CCC1COC(=O)O1` (centres undefined) the entry was “inactive”; with `C[CH2][Ge]([Cl])([CH2]C)[CH2]C`, “inactive”.
The same measure, in the same setting: with `Cc1cccc(Nc2ccncc2S(=O)(=O)NC(=O)NC(C)C)c1` the entry was “inactive”.
The same measure, in the same setting: the result for `CCCCCN(CCCOC)C(=O)C(CCC(=O)O)NC(=O)c1ccc(Cl)c(Cl)c1` (centres undefined) reads “inactive”.
`NS(=O)(=O)c1ccccc1OC(F)(F)F`: the Potency entry is “inactive”.
Turning to `CC(=O)OCCCc1ccccc1`, the Potency entry is “inactive”.
Regarding `CN[C@@H]1[C@@H](O)[C@@H](O[C@@H]2[C@H](O)[C@H](O[C@H]3OC(CN)=CC[C@H]3N)[C@@H](N)C[C@H]2N)OCC1(C)O` (some centres undefined), the Potency entry was “inactive”.
For the compound `CCC(C)(C)C1CCC(=O)CC1`, the Potency result was “inactive”.
On the same count and under the same terms, with `Cc1ccccc1C` the entry was “inactive”; with `NC(=O)NNC(N)=O`, “inactive”.
In the case of `CCCCCCCCCCCCCCCC(=O)NCCO`, the Potency result was “inactive”.
Same read-out and setting: the result for `O=C(O)c1ccc(OCCN2CCCCC2)cc1` reads “inactive”; that for `C=CCOc1c(Br)cc(Br)cc1Br`, “inactive”; that for `O=CN1CCOCC1`, “inactive”.
As to `CCCCCCCCOC(C)=O`, the Potency entry is “inactive”.
Turning to `CC(C)COC(=O)COc1ccc(Cl)cc1Cl`, the Potency result was “inactive”.
Same read-out and setting: the result for `CCCCC(C)C(=O)O` (centres undefined) reads “inactive”.
For `CCCCCCCCCCCCCCCCI`, the activity change, negative = cytotoxicity was -6.59% [at 15.8 µM].
Regarding `COc1ccc(NS(=O)(=O)c2ccc(N)cc2)nn1`, the Potency result was “inactive”.
Still for that read-out and setting: the result for `O=c1[nH]c(=O)c2ccccc2o1` reads “inactive”; that for `CNCc1ccccc1`, “inactive”.
Same read-out and setting: with `O=C(COCCOCCOCC(=O)Nc1c(I)cc(I)c(C(=O)O)c1I)Nc1c(I)cc(I)c(C(=O)O)c1I` the entry was “inactive”; with `CCCCCCCCCCC`, “inactive”; with `C=CCOc1c(Br)cc(C(C)(C)c2cc(Br)c(OCC=C)c(Br)c2)cc1Br`, “inactive”.
Turning to `O=C(O)/C=C/c1ccccc1`, the Potency entry was “inactive”.
On to `CCCOC(=O)CCCCC(=O)OCCC`, for which the Potency result is “inactive”.
Still for that read-out and setting: the result for `CN(C)CCOCCN(C)CCO` reads “inactive”.
The same measure, in the same setting: with `CC(C)SCc1ccco1` the entry was “inactive”; with `CCNC(=O)NCCCOc1cccc(CN2CCCCC2)c1`, “inactive”.
`COc1cc(C=O)ccc1OC(=O)C(C)C`: the Potency result was “inactive”.
For the compound `O=C(Oc1ccccc1C(=O)O)c1ccccc1O`, the Potency result was “inactive”.
The same measure, in the same setting: the result for `CCCCCCCCCCCCCCCCCCN(C)C` reads “inactive”; that for `O=C(O)CCNC(=O)c1ccccc1`, “inactive”.
The same measure, in the same setting: the result for `CC(=O)Nc1ncc([N+](=O)[O-])s1` reads “inactive”; that for `COc1cccc2sc(N)nc12`, “inactive”.

The nature of a further assay: qHTS RealTime-Glo MT Cell Viability Assay in HepG2 cells - 8 hour (AID 1224873). Also: nearly all actives have a fitted effect of over 55% in size. As to conditions: RealTime-Glo luminescence; series mostly up to 76.8 µM. In short, it runs like this:
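HepG2 cells (600/well) mixed with RealTime-Glo MT reagent, settled 5 h at 37 C/5% CO2 before compound addition. Nonlytic NanoLuc luminescence from viable-cell prosubstrate reduction read repeatedly during 40 h treatment at 37 C.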
Regarding `CC(=O)Nc1ccc(C)cc1`, the compound was classed as inactive.
Still for that read-out and setting: the result for `CCC1COC(=O)O1` (centres undefined) reads “inactive”; that for `C[CH2][Ge]([Cl])([CH2]C)[CH2]C`, “inactive”; that for `Oc1ccccc1Cc1ccccc1O`, “inactive”.
Same read-out and setting: with `NS(=O)(=O)c1ccccc1OC(F)(F)F` the entry was “inactive”.
The same measure, in the same setting: with `CN[C@@H]1[C@@H](O)[C@@H](O[C@@H]2[C@H](O)[C@H](O[C@H]3OC(CN)=CC[C@H]3N)[C@@H](N)C[C@H]2N)OCC1(C)O` (some centres undefined) the entry was “inactive”; with `Cc1ccccc1C`, “inactive”; with `NC(=O)NNC(N)=O`, “inactive”.
Regarding `CCCCCCCCCCCCCCCC(=O)NCCO`, the result was inactive.
Take `O=C(O)c1ccc(OCCN2CCCCC2)cc1`: the compound was called inactive.
Still for that read-out and setting: the result for `C=CCOc1c(Br)cc(Br)cc1Br` reads “inactive”.
On the same count and under the same terms, the result for `O=CN1CCOCC1` reads “inactive”.
For the compound `CCCCCCCCOC(C)=O`, the result was inactive.
As for `CC(C)COC(=O)COc1ccc(Cl)cc1Cl`, the result was inactive.
Regarding `CCCCCCCCCCCCCCCCI`, the viability change, negative = cytotoxic was -19.7% [at 15.8 µM].
On to `COc1ccc(NS(=O)(=O)c2ccc(N)cc2)nn1`, for which the compound was called inactive.
For the compound `O=c1[nH]c(=O)c2ccccc2o1`, the outcome was inactive.
Same read-out and setting: with `CNCc1ccccc1` the entry was “inactive”.
The same measure, in the same setting: the result for `O=C(COCCOCCOCC(=O)Nc1c(I)cc(I)c(C(=O)O)c1I)Nc1c(I)cc(I)c(C(=O)O)c1I` reads “inactive”; that for `CCCCCCCCCCC`, “inactive”; that for `C=CCOc1c(Br)cc(C(C)(C)c2cc(Br)c(OCC=C)c(Br)c2)cc1Br`, “inactive”.
Same read-out and setting: the result for `O=C(O)/C=C/c1ccccc1` reads “inactive”.
As for `C[C@H](CCC(=O)NCC(=O)O)[C@H]1CC[C@H]2[C@@H]3[C@H](O)C[C@@H]4C[C@H](O)CC[C@]4(C)[C@H]3C[C@H](O)[C@]12C`, the compound was classed as inactive.
Still for that read-out and setting: the result for `CCCOC(=O)CCCCC(=O)OCCC` reads “inactive”.
On the same count and under the same terms, the result for `CN(C)CCOCCN(C)CCO` reads “inactive”; that for `CC(C)SCc1ccco1`, “inactive”; that for `CCNC(=O)NCCCOc1cccc(CN2CCCCC2)c1`, “inactive”.
For the compound `COc1cc(C=O)ccc1OC(=O)C(C)C`, the call was inactive.
Still for that read-out and setting: the result for `O=C(Oc1ccccc1C(=O)O)c1ccccc1O` reads “inactive”; that for `CCCCCCCCCCCCCCCCCCN(C)C`, “inactive”.
As for `O=C(O)CCNC(=O)c1ccccc1`, the call was inactive.
Turning to `CC(=O)Nc1ncc([N+](=O)[O-])s1`, the call was inactive.
